Reference: ChEMBL document CHEMBL3988442, “University of Dundee, Small-Polar-MMV Screening Library” (2021)
Out of some 69,000 compounds screened, about 1,000 (1.4%) showed an effect of 50% or more. The entries come from a sample that favours strong results as a whole.

Tested on: Leishmania donovani
Assay: Leishmania intramacrophage assay
Assay type: functional, organism-based
Set-up: scale not given: in the data most compounds retested in dose-response had high values

SMILES: O=C(c1ccc[nH]1)N1CCc2cc(S(=O)(=O)N3CCOCC3)ccc2C1
- Percent Effect (30.3 µM, […]): 17.1%

SMILES: O=C(c1ccc[nH]1)N1CCc2ccc(S(=O)(=O)N3CCOCC3)cc2C1
- Percent Effect (30.3 µM, […]): -1.46%

SMILES: O=C(c1cc[nH]n1)N1CCc2ccc(S(=O)(=O)N3CCOCC3)cc2C1
- Percent Effect (30.3 µM, […]): 52.38%

SMILES: CC(O)CNc1nc(-c2cccnc2)nc2c1CCC2 (centres undefined)
- Percent Effect (30.3 µM, […]): 13.01%

SMILES: CCc1noc(CNc2nc(-c3cccnc3)nc3c2CCNCC3)n1
- Percent Effect (30.3 µM, […]): 27.11%

SMILES: Cl.NC1CCc2nc(-c3cccnc3)nc(Nc3ccc(F)cc3)c2C1 (centres undefined)
- Percent Effect (30.3 µM, […]): 94.83%

SMILES: CN(CC1CCCO1)c1nc(-c2cccnc2)nc2c1CCNCC2 (centres undefined)
- Percent Effect (30.3 µM, […]): 34.58%

SMILES: c1cncc(-c2nc3c(c(NCC4(c5ccncc5)CC4)n2)CCC3)c1
- Percent Effect (30.3 µM, […]): 33.94%

SMILES: CNS(=O)(=O)CC(=O)NC(C)Cc1ccc(-c2ccccc2)cc1 (centres undefined)
- Percent Effect (30.3 µM, […]): 32.54%

SMILES: CN(CCN(C)S(=O)(=O)CC1CCOCC1)c1ccccc1
- Percent Effect (30.3 µM, […]): 4.21%

SMILES: Fc1ccccc1NCc1nc2n(n1)CCCCC2
- Percent Effect (30.3 µM, […]): -12.91%

SMILES: CC(=O)N1CCC2(C=C(C(=O)NC3CC3)c3ccccc32)CC1
- Percent Effect (30.3 µM, […]): 1.849%

SMILES: O=C(Nc1ccccc1)C1=CC2(CCNCC2)c2ccccc21
- Percent Effect (30 µM, 30.03 µM): 52.55%

SMILES: O=C(C1=CC2(CCNCC2)c2ccccc21)N1CCCC1
- Percent Effect (30 µM, 30.03 µM): -18.75%

SMILES: Cc1nn(CCn2ccnc2-c2cc3n(n2)CCCNC3)c(C)c1Cl
- Percent Effect (30 µM, 30.03 µM): 27.54%

SMILES: COc1ccc(CN2CCCCCC2c2cccs2)c(OC)c1 (centres undefined)
- Percent Effect (30.3 µM, […]): 16.39%

SMILES: Cc1nc(C2CCCN(C(=O)c3cc(-c4ccccc4)[nH]n3)C2)no1 (centres undefined)
- Percent Effect (30.3 µM, […]): 9.064%

SMILES: CC(C)CCN1CC2(CCN(C(=O)C3(C)CCCCO3)CC2)OC1=O (centres undefined)
- Percent Effect (30.3 µM, […]): 6.725%

SMILES: COc1ccc(C2=Nn3c(CCN)nnc3-c3ccccc3C2)cc1
- Percent Effect (30.3 µM, […]): 89.23%

SMILES: COc1ccc(C2=Nn3c(CN)nnc3-c3ccccc3C2)cc1
- Percent Effect (30.3 µM, […]): 36.2%

SMILES: COc1ccc(C2=Nn3c(CCCN)nnc3-c3ccccc3C2)cc1
- Percent Effect (30.3 µM, […]): 30.64%

SMILES: CC(=O)N1CCc2c(nc(N(C)C)nc2NCCCn2ccnc2)C1
- Percent Effect (30.3 µM, […]): -10.69%

SMILES: CN(C)CCN1C[C@@H]2CN(C(=O)C3CCOC3)C[C@@H]2C1=O.O=C(O)C(F)(F)F (some centres undefined)
- Percent Effect (30.3 µM, […]): -26.31%

SMILES: Cc1cc(C(=O)N2CCC3(CCC(=O)N(CC(N)=O)C3)CC2)ccc1O
- Percent Effect (30.3 µM, […]): 11.98%

SMILES: CC(=O)N1CCC(NC(=O)c2cc(S(N)(=O)=O)ccc2C)CC1
- Percent Effect (30.3 µM, […]): -1.924%

SMILES: Cc1ccc(S(N)(=O)=O)cc1C(=O)NC1CCCN(C)C1 (centres undefined)
- Percent Effect (30.3 µM, […]): 17.05%

SMILES: Cc1ccc(S(N)(=O)=O)cc1C(=O)NC1CCCC1
- Percent Effect (30.3 µM, […]): 54.24%

SMILES: CNC(=O)CN(C)C(=O)c1cc(Cl)c(Cl)n1C
- Percent Effect (30.3 µM, […]): 1.638%

SMILES: NC(=O)N1CCC(C(=O)NC2CCc3nccn3C2)CC1 (centres undefined)
- Percent Effect (30.3 µM, […]): -91.03%

SMILES: C=Cc1cccc(CN2CCCn3nc(CNS(C)(=O)=O)cc3C2)c1
- Percent Effect (30.3 µM, […]): 8.14%

SMILES: Fc1cnc(N2C[C@@H](OCC3CCOCC3)[C@H]3OCCC[C@H]32)nc1.O=C(O)C(F)(F)F
- Percent Effect (30.3 µM, […]): 63.79%

SMILES: Fc1cnc(N2CCO[C@H]3[C@H](OCC4CCOCC4)CC[C@@H]32)nc1.O=C(O)C(F)(F)F
- Percent Effect (30.3 µM, […]): 42.92%

SMILES: O=C(O)C(F)(F)F.c1cnc(N2CCO[C@H]3[C@H](OCC4CCOCC4)CC[C@@H]32)nc1
- Percent Effect (30.3 µM, […]): 26.14%

SMILES: NC1CCCCN(Cc2ccccc2CS(=O)(=O)c2ccccc2)C1 (centres undefined)
- Percent Effect (30.3 µM, […]): 64.11%

SMILES: O=S(=O)(Cc1ccccc1CN1CC[C@H](CO)[C@H](O)C1)c1ccccc1
- Percent Effect (30.3 µM, […]): 22.14%

SMILES: N[C@@H]1CCN(Cc2ccccc2CS(=O)(=O)c2ccccc2)C[C@H]1O
- Percent Effect (30.3 µM, […]): 11.27%

SMILES: Cc1cnn(C2CN(Cc3nc(-c4ccccn4)no3)C2)c1
- Percent Effect (30 µM): -31.22%

SMILES: O=S(=O)(c1ccccc1)N1CCCN(CCCn2ccnc2)CC1
- Percent Effect (30 µM, 30.03 µM): 52.87%

SMILES: O=S(=O)(c1ccccc1)N1CCN(CCn2ccnc2)CC1
- Percent Effect (30 µM, 30.03 µM): 0.5728%

SMILES: Cc1ccc(S(=O)(=O)N2CCN(CCCn3ccnc3)CC2)cc1
- Percent Effect (30.3 µM, […]): 3.879%

SMILES: CCc1cc(=O)[nH]c2nnc(SCC(=O)NC(C)C)n12
- Percent Effect (30.3 µM, […]): -15.02%

SMILES: COc1ccc(C(=O)N2CC[C@@]3(O)CCCC[C@H]3C2)cc1OC
- Percent Effect (30.3 µM, […]): 15.68%

SMILES: Cc1ccc2cc(C3(O)CCN(C(=O)CSC(C)C)CC3)ccc2n1
- Percent Effect (30.3 µM, […]): 27.25%

SMILES: Cc1nc(C2CCCNC2)nc2c1CCCN2Cc1ccccn1.Cl.Cl (centres undefined)
- Percent Effect (30.3 µM, […]): 30.18%

SMILES: CNc1cc(-c2ccccc2CN)c2cc[nH]c2n1
- Percent Effect (30.3 µM, […]): 31.34%

SMILES: CNc1cc(-c2ccc(COCCN)cc2)c2cc[nH]c2n1
- Percent Effect (30.3 µM, […]): -14.52%

SMILES: CNc1cc(-c2cccc(CN)c2)c2cc[nH]c2n1
- Percent Effect (30.3 µM, […]): 52.08%

SMILES: C=C(C)CN1CCC(C(=O)c2cc(F)ccc2F)CC1
- Percent Effect (30 µM): 41.7%

SMILES: Cc1cccc2c1nc(CCO)n2-c1ccc(C(=O)N2CCOCC2)o1
- Percent Effect (30.3 µM, […]): 26.23%

SMILES: CC(=O)N1N=C(COc2ccc(C)cc2)OC1c1ccc(N(C)C)cc1 (centres undefined)
- Percent Effect (30.3 µM, […]): 54.92%

SMILES: COc1ccc(C2OC(COc3ccc(C)cc3)=NN2C(C)=O)cc1 (centres undefined)
- Percent Effect (30.3 µM, […]): 8.051%

SMILES: COCCNc1nc(N2CCOCC2)nc2nccnc12
- Percent Effect (30.3 µM, […]): 21.04%

SMILES: CC(C)=CCN1CCN(C(=O)C2CC2)CC1
- Percent Effect (30.3 µM, […]): -4.864%

SMILES: COc1ccccc1CC(NC(=O)N1CCC[C@@H]1CO)C(C)C (some centres undefined)
- Percent Effect (30.3 µM, […]): 9.914%

SMILES: CS(=O)(=O)CCNC(=O)Nc1sc2ccccc2c1Cl
- Percent Effect (30.3 µM, […]): -48.56%

SMILES: CN(C)C(=O)CCNC(=O)Nc1sc2ccccc2c1Cl
- Percent Effect (30.3 µM, […]): -8.505%

SMILES: CN(C)CC(C)(O)CNC(=O)Nc1sc2ccccc2c1Cl (centres undefined)
- Percent Effect (30.3 µM, […]): 53.76%

SMILES: CN(CC(=O)NC(Cc1ccsc1)c1cccnc1)Cc1cccnc1.Cl (centres undefined)
- Percent Effect (30.3 µM, […]): 2.46%

SMILES: O=c1[nH]c2c(c(=O)n1C1CCCCC1)CCC2Nc1ccccc1Cl (centres undefined)
- Percent Effect (30 µM, 30.03 µM): 19.4%

SMILES: CC(CNC(=O)c1cccc(-n2cccn2)n1)Cn1ccnc1 (centres undefined)
- Percent Effect (30.3 µM, […]): 11.75%

SMILES: O=C(NC[C@H]1CC[C@H](c2ccnc3ncnn32)CC1)c1ccccn1
- Percent Effect (30.3 µM, […]): 56.14%

SMILES: O=C(NC[C@H]1CC[C@H](c2ccnc3ncnn32)CC1)C1CC1
- Percent Effect (30.3 µM, […]): 16.97%

SMILES: COCC(=O)NC[C@H]1CC[C@H](c2ccnc3ncnn32)CC1
- Percent Effect (30.3 µM, […]): 23.66%

SMILES: COc1ccc(OCc2noc(CN(C)C3CCS(=O)(=O)C3)n2)cc1 (centres undefined)
- Percent Effect (30.3 µM, […]): 17.47%
